How the values were obtained:
Test in all cases: log2 ratio of Biotin-Ahx-Ub-VS probe labelling (fragment/DMSO); higher = less target engagement (more negative = stronger competition), active = hit call of the paper (q ≤ 0.05, log2 ratio ≤ -1)
Settings in all cases: compound concentration: 200 uM; treatment time: 3 h
USP42 = target: T1, USP42 (UniProt Q9H9J4)
T1 sequence (whole entry): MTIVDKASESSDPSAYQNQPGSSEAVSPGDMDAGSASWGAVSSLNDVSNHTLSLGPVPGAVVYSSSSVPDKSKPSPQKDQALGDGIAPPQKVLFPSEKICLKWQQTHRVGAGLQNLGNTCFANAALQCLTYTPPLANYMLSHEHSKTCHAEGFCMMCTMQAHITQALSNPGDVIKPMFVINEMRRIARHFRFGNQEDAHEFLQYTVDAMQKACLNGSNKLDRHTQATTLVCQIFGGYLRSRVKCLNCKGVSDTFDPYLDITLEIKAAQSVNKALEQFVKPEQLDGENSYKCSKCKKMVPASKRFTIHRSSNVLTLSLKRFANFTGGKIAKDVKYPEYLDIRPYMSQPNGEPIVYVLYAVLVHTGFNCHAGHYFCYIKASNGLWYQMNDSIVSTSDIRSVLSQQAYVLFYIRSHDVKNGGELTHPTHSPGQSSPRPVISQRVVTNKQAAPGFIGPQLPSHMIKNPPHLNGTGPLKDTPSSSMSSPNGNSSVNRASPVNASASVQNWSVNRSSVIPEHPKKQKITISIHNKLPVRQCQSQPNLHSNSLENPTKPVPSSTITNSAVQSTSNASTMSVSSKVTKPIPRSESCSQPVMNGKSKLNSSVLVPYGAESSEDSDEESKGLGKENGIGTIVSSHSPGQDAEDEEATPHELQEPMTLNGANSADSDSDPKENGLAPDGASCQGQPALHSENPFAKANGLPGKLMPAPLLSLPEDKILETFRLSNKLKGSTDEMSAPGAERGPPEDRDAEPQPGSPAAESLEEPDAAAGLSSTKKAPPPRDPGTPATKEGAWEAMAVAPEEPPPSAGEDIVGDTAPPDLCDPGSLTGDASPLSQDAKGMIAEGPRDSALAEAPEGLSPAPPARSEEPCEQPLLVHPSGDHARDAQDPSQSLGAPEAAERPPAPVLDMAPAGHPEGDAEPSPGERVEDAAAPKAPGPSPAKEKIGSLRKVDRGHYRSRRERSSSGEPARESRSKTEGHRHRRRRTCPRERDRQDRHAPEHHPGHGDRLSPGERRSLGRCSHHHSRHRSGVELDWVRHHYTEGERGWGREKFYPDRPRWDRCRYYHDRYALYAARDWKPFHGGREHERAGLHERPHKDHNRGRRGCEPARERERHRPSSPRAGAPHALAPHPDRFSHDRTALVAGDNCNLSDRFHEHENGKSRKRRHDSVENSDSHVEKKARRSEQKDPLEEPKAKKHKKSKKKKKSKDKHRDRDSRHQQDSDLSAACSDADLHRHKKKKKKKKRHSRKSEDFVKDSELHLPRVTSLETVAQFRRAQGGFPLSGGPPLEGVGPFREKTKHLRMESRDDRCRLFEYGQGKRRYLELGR
Method in brief: (§1)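 HEK293T lysate in Tris/CHAPS/IGEPAL buffer with protease inhibitors (495 µg per sample) was given fragment at 200 µM or vehicle for 3 h, in triplicate. It then received Biotin-Ahx-Ub-VS at 0.5 µM final for 1 h. Labelled DUBs were NeutrAvidin-enriched, digested with LysC and trypsin, and run by diaPASEF LC-MS/MS. Values are average log2 fragment/vehicle ratios by unpaired t-test on global-median-normalised Spectronaut quantities of proteins with ≥2 unique peptides.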

USP46 = USP46 (UniProt P62068)
Sequence of USP46 (P62068 whole entry): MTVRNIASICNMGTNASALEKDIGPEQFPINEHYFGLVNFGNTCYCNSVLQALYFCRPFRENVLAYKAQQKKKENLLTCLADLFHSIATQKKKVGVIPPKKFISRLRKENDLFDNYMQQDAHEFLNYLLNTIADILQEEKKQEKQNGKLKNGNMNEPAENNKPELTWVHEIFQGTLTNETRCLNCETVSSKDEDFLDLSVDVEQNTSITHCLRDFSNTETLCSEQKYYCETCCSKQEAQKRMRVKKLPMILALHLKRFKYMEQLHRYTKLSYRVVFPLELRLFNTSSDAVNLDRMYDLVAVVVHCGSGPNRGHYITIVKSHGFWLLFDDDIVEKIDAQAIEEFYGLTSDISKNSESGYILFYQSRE
Method in brief: as §1

USP47 = target: T2, USP47 (UniProt Q96K76)
T2 sequence (whole entry): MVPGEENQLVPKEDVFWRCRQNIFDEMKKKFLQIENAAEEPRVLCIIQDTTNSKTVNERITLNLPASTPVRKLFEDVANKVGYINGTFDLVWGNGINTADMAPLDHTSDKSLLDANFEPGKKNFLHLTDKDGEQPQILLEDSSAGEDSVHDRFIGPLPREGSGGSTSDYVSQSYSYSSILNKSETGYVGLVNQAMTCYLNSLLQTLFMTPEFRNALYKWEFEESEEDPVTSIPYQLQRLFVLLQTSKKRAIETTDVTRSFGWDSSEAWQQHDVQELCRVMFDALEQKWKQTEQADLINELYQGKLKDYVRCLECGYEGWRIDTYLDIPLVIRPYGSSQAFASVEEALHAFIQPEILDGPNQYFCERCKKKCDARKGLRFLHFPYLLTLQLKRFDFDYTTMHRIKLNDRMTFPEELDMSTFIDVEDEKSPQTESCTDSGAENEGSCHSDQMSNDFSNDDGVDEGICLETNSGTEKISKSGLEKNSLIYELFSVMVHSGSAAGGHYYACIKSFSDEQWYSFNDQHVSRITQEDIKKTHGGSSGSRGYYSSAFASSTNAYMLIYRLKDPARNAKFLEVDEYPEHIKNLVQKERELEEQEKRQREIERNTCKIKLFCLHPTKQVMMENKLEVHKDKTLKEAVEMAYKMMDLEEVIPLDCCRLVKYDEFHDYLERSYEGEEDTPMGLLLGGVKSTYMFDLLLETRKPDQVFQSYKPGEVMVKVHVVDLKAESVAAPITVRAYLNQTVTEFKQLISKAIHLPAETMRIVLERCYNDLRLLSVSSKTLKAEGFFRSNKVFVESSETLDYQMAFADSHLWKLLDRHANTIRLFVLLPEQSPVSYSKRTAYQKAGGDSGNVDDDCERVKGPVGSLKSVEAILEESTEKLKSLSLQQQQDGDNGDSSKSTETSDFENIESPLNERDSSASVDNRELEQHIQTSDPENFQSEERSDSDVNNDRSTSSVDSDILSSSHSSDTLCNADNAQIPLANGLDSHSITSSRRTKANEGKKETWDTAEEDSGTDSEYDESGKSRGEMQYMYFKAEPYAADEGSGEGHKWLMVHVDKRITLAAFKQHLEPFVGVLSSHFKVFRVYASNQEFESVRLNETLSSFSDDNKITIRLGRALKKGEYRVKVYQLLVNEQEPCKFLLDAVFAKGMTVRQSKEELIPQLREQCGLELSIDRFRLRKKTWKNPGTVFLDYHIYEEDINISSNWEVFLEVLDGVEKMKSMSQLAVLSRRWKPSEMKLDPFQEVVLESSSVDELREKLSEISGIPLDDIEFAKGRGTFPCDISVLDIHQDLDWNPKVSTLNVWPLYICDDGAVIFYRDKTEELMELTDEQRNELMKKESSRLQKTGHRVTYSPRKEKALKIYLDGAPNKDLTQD
Method in brief: as §1

USP48 = target: T3, USP48 (UniProt Q86UV5)
T3 sequence (whole entry): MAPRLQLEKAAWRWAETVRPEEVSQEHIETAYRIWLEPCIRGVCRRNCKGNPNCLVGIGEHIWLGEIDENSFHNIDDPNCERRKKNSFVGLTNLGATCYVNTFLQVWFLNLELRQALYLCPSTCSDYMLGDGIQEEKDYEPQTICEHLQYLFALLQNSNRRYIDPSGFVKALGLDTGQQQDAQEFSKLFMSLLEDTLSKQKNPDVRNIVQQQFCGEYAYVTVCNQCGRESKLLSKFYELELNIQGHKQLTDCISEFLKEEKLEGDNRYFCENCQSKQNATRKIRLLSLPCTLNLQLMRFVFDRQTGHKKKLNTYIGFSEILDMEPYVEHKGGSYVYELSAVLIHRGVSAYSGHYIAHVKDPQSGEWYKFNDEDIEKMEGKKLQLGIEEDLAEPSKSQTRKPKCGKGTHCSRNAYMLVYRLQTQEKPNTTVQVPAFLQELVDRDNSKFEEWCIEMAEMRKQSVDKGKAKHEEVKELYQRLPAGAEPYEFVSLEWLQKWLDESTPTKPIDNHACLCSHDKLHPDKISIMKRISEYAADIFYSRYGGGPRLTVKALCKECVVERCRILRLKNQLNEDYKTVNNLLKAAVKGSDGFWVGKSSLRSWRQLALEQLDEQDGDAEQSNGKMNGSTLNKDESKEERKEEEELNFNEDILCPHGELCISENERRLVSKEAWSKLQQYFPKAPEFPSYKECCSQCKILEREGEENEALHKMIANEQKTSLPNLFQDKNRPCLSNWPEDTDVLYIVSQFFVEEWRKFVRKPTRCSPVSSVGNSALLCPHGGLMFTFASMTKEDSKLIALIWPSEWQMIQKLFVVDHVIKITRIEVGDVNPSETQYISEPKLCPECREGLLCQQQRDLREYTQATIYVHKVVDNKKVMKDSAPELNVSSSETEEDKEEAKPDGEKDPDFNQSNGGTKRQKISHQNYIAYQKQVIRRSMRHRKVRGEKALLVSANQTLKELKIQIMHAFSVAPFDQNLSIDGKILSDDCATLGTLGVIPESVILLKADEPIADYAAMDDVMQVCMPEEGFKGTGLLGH
Method in brief: as §1

USP5 = target: T4, USP5 (UniProt P45974)
T4 sequence (whole entry): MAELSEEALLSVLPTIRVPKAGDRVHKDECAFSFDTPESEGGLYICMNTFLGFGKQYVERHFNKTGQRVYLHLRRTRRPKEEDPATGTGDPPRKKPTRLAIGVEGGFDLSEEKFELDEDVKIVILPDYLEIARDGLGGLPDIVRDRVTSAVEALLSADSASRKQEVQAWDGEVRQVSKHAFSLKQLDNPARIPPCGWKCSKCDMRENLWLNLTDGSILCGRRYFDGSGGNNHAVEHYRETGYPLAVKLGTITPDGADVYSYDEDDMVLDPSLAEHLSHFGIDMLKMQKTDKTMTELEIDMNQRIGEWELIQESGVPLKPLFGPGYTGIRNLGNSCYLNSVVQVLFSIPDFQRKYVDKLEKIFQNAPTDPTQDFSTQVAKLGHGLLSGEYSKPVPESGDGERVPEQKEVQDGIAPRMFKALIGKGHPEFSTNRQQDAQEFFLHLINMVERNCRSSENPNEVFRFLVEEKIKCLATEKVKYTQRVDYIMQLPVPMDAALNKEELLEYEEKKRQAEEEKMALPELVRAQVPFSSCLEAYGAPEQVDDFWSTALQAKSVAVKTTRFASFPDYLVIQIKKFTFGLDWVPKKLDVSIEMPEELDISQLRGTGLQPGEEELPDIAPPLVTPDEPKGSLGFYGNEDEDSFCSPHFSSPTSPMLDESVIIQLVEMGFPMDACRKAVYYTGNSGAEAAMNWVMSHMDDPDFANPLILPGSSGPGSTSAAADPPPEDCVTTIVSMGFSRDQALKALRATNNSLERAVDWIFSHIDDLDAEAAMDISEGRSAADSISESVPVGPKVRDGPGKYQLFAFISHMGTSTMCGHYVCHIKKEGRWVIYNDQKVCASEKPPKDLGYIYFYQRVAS
Method in brief: as §1

USP54 = USP54 (UniProt Q70EL1)
Method in brief: as §1

USP7 = USP7 (UniProt Q93009)
Sequence of USP7 (Q93009 whole entry, looked up): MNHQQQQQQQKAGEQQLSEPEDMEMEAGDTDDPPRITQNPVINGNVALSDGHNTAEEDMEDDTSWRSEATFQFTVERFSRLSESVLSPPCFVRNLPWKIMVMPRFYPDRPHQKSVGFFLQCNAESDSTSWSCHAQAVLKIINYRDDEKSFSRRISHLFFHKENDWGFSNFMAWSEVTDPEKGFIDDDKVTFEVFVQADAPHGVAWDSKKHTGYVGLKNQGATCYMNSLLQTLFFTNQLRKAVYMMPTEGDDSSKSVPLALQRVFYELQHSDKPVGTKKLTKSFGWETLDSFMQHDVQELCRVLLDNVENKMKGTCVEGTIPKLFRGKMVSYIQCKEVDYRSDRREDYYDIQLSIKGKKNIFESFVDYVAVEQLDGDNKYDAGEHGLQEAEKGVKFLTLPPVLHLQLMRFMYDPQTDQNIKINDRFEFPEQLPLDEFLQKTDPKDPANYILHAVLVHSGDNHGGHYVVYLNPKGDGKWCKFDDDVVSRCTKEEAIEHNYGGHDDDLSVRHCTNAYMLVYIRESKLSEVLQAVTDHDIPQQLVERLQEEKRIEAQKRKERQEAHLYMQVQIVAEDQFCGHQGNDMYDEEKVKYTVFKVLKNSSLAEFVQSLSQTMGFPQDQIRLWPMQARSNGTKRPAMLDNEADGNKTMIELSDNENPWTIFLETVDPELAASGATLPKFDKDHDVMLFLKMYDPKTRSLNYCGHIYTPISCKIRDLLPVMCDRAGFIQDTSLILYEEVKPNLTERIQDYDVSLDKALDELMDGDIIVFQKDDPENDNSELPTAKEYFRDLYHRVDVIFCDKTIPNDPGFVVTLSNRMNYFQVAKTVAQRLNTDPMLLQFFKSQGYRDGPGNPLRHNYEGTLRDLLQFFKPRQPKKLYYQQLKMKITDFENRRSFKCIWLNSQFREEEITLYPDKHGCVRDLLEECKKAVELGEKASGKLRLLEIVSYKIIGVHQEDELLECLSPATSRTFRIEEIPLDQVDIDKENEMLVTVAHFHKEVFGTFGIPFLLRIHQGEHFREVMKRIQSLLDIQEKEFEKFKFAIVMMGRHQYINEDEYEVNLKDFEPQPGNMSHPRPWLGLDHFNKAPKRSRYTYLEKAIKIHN
Method in brief: as §1

USP8 = target: T5, USP8 (UniProt P40818)
T5 sequence (whole entry): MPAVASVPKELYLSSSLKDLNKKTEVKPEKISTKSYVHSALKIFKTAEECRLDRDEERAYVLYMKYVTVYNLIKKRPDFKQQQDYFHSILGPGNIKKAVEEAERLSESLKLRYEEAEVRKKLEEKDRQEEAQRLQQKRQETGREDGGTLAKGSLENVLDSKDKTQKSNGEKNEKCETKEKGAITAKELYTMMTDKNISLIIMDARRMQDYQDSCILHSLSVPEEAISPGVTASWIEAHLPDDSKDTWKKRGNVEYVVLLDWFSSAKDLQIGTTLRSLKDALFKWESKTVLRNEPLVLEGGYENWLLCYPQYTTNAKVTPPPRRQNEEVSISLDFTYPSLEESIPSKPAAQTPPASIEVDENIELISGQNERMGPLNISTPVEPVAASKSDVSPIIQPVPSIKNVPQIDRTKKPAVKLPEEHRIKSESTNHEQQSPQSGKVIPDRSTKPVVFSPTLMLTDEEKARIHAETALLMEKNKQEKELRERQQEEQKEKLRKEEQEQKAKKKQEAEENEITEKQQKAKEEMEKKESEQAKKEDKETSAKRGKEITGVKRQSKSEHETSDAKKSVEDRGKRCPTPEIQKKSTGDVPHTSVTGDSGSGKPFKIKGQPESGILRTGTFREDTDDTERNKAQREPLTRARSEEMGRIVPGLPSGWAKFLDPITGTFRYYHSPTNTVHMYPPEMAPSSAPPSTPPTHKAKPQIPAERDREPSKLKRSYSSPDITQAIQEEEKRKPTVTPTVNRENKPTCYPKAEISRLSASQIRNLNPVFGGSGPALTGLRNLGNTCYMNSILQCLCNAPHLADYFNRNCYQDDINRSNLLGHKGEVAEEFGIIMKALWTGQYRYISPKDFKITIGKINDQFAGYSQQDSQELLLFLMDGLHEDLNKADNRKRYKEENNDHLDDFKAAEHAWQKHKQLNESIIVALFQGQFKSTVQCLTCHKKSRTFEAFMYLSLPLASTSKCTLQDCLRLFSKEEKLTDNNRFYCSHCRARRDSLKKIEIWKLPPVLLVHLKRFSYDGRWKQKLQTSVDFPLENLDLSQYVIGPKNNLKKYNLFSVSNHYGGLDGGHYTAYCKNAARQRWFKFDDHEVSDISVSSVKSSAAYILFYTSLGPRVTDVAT
Method in brief: as §1

USP9X = USP9X (UniProt Q93008)
Sequence of USP9X (Q93008 whole entry): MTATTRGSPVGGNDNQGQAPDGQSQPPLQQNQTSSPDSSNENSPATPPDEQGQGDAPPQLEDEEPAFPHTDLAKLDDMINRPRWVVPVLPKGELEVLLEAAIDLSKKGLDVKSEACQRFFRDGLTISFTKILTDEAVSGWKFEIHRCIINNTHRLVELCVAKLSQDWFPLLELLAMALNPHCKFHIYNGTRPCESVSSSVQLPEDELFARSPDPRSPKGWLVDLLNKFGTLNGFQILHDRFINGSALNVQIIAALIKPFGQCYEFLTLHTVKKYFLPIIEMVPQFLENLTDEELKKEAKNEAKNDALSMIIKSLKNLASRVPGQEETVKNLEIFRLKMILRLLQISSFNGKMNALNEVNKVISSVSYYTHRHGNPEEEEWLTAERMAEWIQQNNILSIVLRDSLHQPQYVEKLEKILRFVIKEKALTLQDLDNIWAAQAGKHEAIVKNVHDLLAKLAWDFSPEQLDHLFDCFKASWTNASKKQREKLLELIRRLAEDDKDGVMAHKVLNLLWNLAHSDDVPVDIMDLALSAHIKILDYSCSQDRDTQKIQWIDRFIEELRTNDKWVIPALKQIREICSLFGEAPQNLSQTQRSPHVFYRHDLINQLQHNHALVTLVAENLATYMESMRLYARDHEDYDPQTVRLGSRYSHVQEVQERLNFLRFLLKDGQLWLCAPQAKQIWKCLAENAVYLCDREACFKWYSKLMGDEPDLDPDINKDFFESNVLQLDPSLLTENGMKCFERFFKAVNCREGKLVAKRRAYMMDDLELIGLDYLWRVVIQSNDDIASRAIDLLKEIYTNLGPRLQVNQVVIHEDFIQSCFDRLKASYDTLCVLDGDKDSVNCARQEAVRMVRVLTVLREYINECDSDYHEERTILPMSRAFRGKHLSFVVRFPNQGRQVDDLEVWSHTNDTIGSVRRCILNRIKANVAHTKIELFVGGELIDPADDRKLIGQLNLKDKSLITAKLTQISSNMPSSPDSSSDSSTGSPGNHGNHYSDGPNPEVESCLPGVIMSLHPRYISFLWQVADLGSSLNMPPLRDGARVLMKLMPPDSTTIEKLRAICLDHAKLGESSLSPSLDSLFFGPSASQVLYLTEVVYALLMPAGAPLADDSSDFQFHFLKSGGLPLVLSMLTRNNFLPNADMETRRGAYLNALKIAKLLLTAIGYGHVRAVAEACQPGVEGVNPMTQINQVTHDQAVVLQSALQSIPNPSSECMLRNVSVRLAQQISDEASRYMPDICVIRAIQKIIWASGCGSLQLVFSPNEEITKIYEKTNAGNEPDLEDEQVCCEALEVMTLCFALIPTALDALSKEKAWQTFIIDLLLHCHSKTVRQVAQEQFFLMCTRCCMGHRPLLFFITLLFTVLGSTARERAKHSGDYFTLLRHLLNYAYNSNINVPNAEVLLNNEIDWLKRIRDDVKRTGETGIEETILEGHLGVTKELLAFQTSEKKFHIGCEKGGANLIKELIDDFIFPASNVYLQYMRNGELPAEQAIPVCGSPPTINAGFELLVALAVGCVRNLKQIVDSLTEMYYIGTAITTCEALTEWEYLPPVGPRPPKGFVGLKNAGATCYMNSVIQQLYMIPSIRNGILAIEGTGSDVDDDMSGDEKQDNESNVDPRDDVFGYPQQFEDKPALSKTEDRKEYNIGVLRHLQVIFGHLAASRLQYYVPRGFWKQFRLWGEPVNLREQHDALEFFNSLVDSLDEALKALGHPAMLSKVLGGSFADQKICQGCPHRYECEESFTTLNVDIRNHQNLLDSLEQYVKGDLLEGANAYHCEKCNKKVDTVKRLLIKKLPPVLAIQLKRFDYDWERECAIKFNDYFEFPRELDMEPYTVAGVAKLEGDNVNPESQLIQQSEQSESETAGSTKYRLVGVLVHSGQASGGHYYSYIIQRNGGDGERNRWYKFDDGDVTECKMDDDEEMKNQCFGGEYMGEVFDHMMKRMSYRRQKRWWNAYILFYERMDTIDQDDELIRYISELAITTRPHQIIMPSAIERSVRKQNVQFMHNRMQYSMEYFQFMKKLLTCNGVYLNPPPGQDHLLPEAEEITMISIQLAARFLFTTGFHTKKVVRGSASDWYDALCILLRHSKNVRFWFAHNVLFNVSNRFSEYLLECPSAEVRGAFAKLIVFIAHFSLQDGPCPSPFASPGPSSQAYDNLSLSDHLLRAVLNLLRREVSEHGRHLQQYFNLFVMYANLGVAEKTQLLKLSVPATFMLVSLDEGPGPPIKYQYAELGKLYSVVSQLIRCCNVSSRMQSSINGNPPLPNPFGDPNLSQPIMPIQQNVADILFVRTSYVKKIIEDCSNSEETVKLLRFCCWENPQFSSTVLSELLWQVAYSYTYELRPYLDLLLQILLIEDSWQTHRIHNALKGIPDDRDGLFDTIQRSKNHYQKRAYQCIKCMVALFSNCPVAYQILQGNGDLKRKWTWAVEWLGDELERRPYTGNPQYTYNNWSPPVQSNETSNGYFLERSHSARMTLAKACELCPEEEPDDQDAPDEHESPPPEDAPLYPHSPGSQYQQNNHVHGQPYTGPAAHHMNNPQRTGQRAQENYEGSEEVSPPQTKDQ
Method in brief: as §1

UniProt O00487 = target: UniProt O00487
Sequence of UniProt O00487 (O00487 whole entry): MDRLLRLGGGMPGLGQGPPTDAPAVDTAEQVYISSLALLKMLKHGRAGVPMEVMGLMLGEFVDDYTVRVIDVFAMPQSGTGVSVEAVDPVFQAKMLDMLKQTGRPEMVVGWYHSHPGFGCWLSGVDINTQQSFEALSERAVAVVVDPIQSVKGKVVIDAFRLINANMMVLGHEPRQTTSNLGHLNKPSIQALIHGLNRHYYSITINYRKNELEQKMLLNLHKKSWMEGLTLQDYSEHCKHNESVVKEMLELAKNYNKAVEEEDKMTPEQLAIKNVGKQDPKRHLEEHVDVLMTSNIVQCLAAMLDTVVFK
Method in brief: as §1

Measured: log2 ratio of Biotin-Ahx-Ub-VS probe labelling

O=C(CCl)NCC1(c2ccccc2)CC1
inactive: USP42 -0.475 | USP46 0.0609 | USP47 -0.388 | USP48 -0.502 | USP5 0.023 | USP54 0.574 | USP7 -0.075 | USP8 -0.144 | USP9X -0.121 | UniProt O00487 -0.00244

— the supplement of paper PMC11732987, “Enantioselective OTUD7B fragment discovery through chemoproteomics screening and high-throughput optimisation” (Communications Chemistry, 2025)
